Several values for one entry are separate records, joined by “and”; a condition that tells them apart may be missing. Equal values may be shown once. Activity calls are given as the source filed them.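 How the source made its calls: active means relative GCLC transcription at 1 µM of at least 250%; inconclusive means relative GCLC transcription at 1 µM between 200% and 250%; inactive means relative GCLC transcription at 1 µM under 200%.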

This assay can be described thus: qHTS of Nrf2 Activators: Hit Validation in GCLC Induction Assay. To be noted: Hepa1c1c7 cells, GCLC mRNA qPCR, 24 h; at 1 µM; stronger effect = higher value. An excerpt: Many diseases have some form of oxidative stress injury and ties to inflammation, causing a host of problems for the patient. The antioxidant response element (ARE) plays an important role in alleviating the harmful effects of oxidative stress. The antioxidant response element (ARE) is a transcriptional regulatory element involved in the activation of genes coding for a number of antioxidant proteins and detoxifying enzymes. These enzymes work in concert to protect tissues from oxidative insults and chemical toxicities in human hepatocytes and immune cells. The protective effects of ARE activation are primarily triggered through Nrf2 (NF-E2-related factor) binding to and activating AREs. It is known that Nrf2 controls the production of over 250 antioxidant and detoxification proteins (Hu et al., 2006), thereby protecting tissues by increasing cellular antioxidant content and suppressing inflammatory signaling pathways. The transcription factor Nrf2 is a central link between oxidative chemicals, such as phenolic antioxidants and electrophilic compounds, and the activation of ARE. Nrf2 levels are constitutively low as a consequence of its interaction with Keap1, which targets its degradation (Zipper and Mulcahy, 2002). Electrophiles react with key cysteine residues in Keap1, releasing Nrf2 and allowing its translocation to the nucleus. Once within the nucleus, Nrf2 complexes with coactivators such as p300, and binds to the AREs to induce gene transcription of cytoprotective enzymes, resulting in the prevention of toxicity. Activation of Nrf2 protects tissues by increasing cellular antioxidant content and suppressing inflammatory signaling pathways. Identifying novel and potent Nrf2 activators by using the AREc32 cell line to detect ARE activation by small molecules will lead to the identification and development of probes to study protective pathways in multiple tissues. These specific probes are essential to study the ARE pathway, and eventually to determine whether this pathway does activate genes that could protect against a host of diseases, including cardiovascular diseases, obesity, diabetes, Alzheimer's, and Parkinson's disease. This project's aim is to identify novel and potent Nrf2 activators by using the AREc32 cell line to detect ARE activation by small molecules, which will lead to the identification and development of probes to study the ARE pathway. Compounds that were identified in the primary screen were tested in this secondary assay to assess whether a hit also activates Nrf2 transcription of the target gene GCLC. NIH Chemical Genomics Center [NCGC] NIH Molecular Libraries Probe Centers Network [MLPCN] MLPCN Grant: DK081461 Assay Submitter (PI): Curtis Klaassen, University of Kansas Medical Center
Hepac1c7 cells were seeded into 24-well plates at a density of 30,000 cells/well in 1 mL complete media per well and cultured overnight to allow attachment. Cells were treated the next day with compounds (1 uM)or positive control for 24 h. Total RNA samples were then isolated by using RNAzol B reagent (Tel-Test, Inc., Friendswood, TX) according to the manufacturer's protocol. Total RNAs were reverse-transcribed into cDNA by High Capacity cDNA Archive Kits (Applied Biosystems, Foster City, CA) and the resulting cDNA was used for real-time PCR analysis using SYBR(R) Green PCR Master Mix in a 7900HT Fast Real-Time PCR System.
As to `COC(=O)c1c(NC(=O)c2ccccc2)sc(C(N)=O)c1C`, the relative GCLC transcription was 120% (inactive).

Regarding `Cc1nc(NCc2ccco2)nc2c1C(=O)CC(C)C2` (stereo not given), the relative GCLC transcription was 158% (inactive). Next, `COc1ccccc1NC(=O)c1cc(Cl)nc2ccccc12`: 461%; `O=C(Nc1ncnc2sc3c(c12)CCCCC3)c1ccco1`: 109% (inactive) and 134% (inactive). Take `Clc1ccc2c(NCc3ccccn3)ncnc2c1`: the relative GCLC transcription was 181% (inactive). The same measure for `COc1ccc(NC(=O)c2cc(-c3ccco3)on2)c(OC)c1`: 155% (inactive); for `CS(=O)(=O)c1nc(S(=O)(=O)c2ccc(Cl)cc2)c(N2CCOCC2)s1`: 148% (inactive); for `O=C(Nc1ncnc2sc3c(c12)CCC3)c1ccco1`: 122% (inactive). Next, `COc1ccc(NC(=O)c2cc(-c3cccs3)on2)c(OC)c1`: 157% (inactive). Next, `O=C(Nc1cccc2ncccc12)c1ccc(Cl)cc1`: 369%.

The record behind these values is PubChem BioAssay AID652014 (National Center for Advancing Translational Sciences (NCATS), 2013).
